PubChem BioAssay (EPA / NIEHS)
Records with an inconclusive call do not appear. The source made the active and inactive calls. Rule for the calls: active = hit-call score of the fitted dose curve at least 0.9, where 1 is the maximum; inconclusive = response in the unintended direction; inactive = score below 0.9.

Molecular target: human Tropomyosin Receptor Kinase A (TRKA), NTRK1 (gene 4914) (UniProt P04629)
Test: NVS_ENZ_hTrkA: NovaScreen (NVS) Enzymatic Assay for human Tropomyosin Receptor Kinase A (TRKA) (AID 2283224)
Protocol: NVS_ENZ_hTrkA is a biochemical, single-readout assay that uses extracted gene-proteins in a cell-free assay. Measurements were taken 1 hour after chemical dosing in a 384-well plate.NVS_ENZ_hTrkA is one of one assay component(s) measured or calculated from the NVS_ENZ_hTrkA assay. It is designed to make measurements of enzyme activity, a form of enzyme reporter, as detected with fluorescence intensity signals by Fluorescence and electrophoretic mobility shift technology.Data from the assay component NVS_ENZ_hTrkA was analyzed into 1 assay endpoint. This assay endpoint, NVS_ENZ_hTrkA, was analyzed in the positive analysis fitting direction relative to DMSO as the negative control and baseline of activity. Using a type of enzyme reporter, loss-of-signal activity can be used to understand changes in the enzymatic activity as they relate to the gene NTRK1. Furthermore, this assay endpoint can be referred to as a primary readout, because this assay has produced multiple assay endpoints where this one serves a enzymatic activity function. To generalize the intended target to other relatable targets, this assay endpoint is annotated to the kinase intended target family, where the subfamily is receptor tyrosine kinase.
Binding assays used specific radioligands (tritiated, iodinated) with non-radioactive competitive displacement ligands in agonist or antagonist protocols (as indicated) and various reference compounds and inhibitors to titrate specific binding to receptors and transporters. Most enzyme assays (CYPs, kinases, phosphatases, proteases, HDACs) used recombinant protein and specific substrates (fluorescence mostly, some colorimetric and radioactive) and inhibitors, followed by a biochemical separation of substrate and product. All assays for the biochemical HTS were initially run in duplicate at a single concentration (10 uM for CYP450 assays and 25 uM for all others). Assay-chemical combinations meeting a pre-defined threshold (e.g., 30% inhibition and other criteria defined below) were then run in singleton concentration-response format with maximum concentration of 20 uM for CYPs and 50 uM for all others. Each assay was run with positive and negative controls, and concurrent controls on every plate. The follow-up (secondary) screen tested active chemical-pairs in concentration series, as well as a few additional assays not tested in the primary screen, some selected negative inactives, and several cases re-run in the concentration series for confirmatory purposes.

Sequence of human Tropomyosin Receptor Kinase A (TRKA), NTRK1 (gene 4914) (P04629 whole entry, looked up): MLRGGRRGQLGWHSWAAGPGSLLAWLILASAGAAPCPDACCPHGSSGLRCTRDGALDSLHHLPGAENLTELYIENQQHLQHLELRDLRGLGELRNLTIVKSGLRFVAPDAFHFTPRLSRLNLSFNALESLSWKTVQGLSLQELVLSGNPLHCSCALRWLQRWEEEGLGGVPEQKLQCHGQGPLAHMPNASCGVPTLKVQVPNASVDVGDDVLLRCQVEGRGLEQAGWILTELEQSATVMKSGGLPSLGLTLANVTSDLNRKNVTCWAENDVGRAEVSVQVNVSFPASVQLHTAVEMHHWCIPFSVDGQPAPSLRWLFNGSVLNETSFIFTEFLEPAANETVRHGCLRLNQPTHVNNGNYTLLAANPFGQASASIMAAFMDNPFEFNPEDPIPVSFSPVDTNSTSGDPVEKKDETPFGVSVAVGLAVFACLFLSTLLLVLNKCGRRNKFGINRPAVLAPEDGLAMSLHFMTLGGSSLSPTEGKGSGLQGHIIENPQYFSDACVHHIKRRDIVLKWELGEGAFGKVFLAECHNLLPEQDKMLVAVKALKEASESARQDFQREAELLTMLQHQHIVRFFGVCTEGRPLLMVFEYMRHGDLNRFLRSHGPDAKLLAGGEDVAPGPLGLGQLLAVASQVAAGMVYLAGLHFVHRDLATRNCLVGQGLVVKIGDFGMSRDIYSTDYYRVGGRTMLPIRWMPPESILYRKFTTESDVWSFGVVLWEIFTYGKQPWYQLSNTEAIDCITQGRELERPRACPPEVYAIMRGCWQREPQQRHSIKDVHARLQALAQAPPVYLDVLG

| Compound | outcome |
| --- | --- |
| CC(Oc1ccc(Cl)cc1Cl)C(=O)O (centres undefined) | inactive |
| CCCN(CCC)c1c([N+](=O)[O-])cc(S(N)(=O)=O)cc1[N+](=O)[O-] | inactive |
| CO/C=C(/C(=O)OC)c1ccccc1Oc1cc(Oc2ccccc2C#N)ncn1 | inactive |
| N#Cc1cc(Br)c(O)c(Br)c1 | inactive |

Molecular target: human Tyrosine Protein Kinase Receptor Tie-2 (Tie2), TEK (gene 7010) (UniProt Q02763)
Sequence (Q02763 whole entry, looked up): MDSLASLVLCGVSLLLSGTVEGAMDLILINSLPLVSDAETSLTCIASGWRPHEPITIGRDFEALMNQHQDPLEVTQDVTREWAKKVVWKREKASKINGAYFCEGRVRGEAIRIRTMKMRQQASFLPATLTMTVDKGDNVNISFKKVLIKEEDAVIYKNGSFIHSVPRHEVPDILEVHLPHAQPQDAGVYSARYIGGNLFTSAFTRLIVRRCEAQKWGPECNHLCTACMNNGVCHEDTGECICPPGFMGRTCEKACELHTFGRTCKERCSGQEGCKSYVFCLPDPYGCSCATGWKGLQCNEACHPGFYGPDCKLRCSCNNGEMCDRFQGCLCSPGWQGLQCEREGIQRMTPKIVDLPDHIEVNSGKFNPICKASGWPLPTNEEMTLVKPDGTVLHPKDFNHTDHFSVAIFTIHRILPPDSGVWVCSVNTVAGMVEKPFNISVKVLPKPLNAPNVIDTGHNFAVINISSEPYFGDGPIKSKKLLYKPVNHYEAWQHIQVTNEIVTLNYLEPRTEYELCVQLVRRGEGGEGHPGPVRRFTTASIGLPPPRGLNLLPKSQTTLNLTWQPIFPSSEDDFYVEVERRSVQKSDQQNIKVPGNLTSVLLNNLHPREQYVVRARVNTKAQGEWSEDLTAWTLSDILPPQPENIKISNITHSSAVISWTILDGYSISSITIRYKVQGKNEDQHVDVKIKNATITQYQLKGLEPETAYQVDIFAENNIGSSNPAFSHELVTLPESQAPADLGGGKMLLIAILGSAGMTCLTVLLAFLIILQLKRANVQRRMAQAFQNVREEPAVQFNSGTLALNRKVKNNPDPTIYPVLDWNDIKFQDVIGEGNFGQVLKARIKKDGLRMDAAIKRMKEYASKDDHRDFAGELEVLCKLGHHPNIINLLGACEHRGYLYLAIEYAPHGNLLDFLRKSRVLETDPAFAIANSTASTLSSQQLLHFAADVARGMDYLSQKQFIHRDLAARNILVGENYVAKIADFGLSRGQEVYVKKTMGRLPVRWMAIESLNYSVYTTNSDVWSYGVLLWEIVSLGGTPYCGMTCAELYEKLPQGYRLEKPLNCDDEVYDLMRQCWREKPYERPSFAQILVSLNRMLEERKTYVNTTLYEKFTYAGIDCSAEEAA
Test: NVS_ENZ_hTie2: NovaScreen (NVS) Enzymatic Assay for human Tyrosine Protein Kinase Receptor Tie-2 (Tie2) (AID 2283225)
Outline: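 Recombinant human Tie2 kinase activity was read cell-free by fluorescence with electrophoretic mobility shift, 1 hour after dosing. The screen used 25 uM in duplicate, then concentration-response up to 50 uM. Signal loss was scored against DMSO.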

| Compound | outcome |
| --- | --- |
| CNC(=S)S | inactive |
| COC(=O)C(C)Oc1ccc(Oc2ccc(Cl)cc2Cl)cc1 (centres undefined) | inactive |
| CCCN(CCC)c1c([N+](=O)[O-])cc(S(N)(=O)=O)cc1[N+](=O)[O-] | inactive |
| Cc1ccc(-c2c(Cl)nc(C#N)n2S(=O)(=O)N(C)C)cc1 | inactive |
| CCCCOC(=O)c1ccccc1C(=O)OCCCC | inactive |
